Bioassay records deposited in PubChem by National Center for Advancing Translational Sciences (NCATS).
RORg inh – blocks mouse ROR gamma transcriptional activity; P51450; Drosophila S2 Gal4-RORgamma UAS-luciferase reporter, 20 h; Potency, µM (highest dose often 53.6 µM), for the others: at the highest dose activity change, negative = inhibition, actives largely listed as inhibitors; 310,000 tested, 5.4% active; AID 2551; further: on the % scale 0 is the no-effect control and ±100 the full control effect; nearly all actives have a fitted effect of over 60% in size
Target sequence (P51450 whole entry, looked up, the tested form may be a part): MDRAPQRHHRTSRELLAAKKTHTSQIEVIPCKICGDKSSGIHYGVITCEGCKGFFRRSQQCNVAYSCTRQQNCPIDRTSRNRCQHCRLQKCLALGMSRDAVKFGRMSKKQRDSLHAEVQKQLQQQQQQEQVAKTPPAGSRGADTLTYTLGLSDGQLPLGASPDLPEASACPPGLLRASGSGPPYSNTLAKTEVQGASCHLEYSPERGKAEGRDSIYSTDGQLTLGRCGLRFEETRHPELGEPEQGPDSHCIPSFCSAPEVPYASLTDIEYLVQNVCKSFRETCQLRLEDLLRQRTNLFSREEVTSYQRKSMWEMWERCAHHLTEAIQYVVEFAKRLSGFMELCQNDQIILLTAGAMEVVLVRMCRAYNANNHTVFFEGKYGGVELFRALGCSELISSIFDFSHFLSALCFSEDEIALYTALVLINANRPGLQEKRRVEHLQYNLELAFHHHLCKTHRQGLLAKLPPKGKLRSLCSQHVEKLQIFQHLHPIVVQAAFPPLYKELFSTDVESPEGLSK
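In this cell-based reporter format, copper sulfate (700 uM final) drives Gal4–ROR gamma fusion expression from a metallothionein promoter in Drosophila Schneider cells; compounds preincubated 1 hr, reporter read after 20 hr at ambient temperature.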
ATXN2 expr inh – reduces ATXN2 reporter expression in HEK-293 cells; Potency, µM (series often up to 57 µM), for inactives: at the top dose activity change, negative = inhibition, most hits filed as inhibitors; HEK-293 ATXN2-luciferase reporter, luminescence, 24 h; AID 1745845; 360,000 tested, 0.72% active; further: on the % scale 0 is the no-effect control and ±100 the full control effect; nearly all actives have a fitted effect of over 55% in size
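ATXN2-luciferase reporter cells (luciferase flanked by upstream and downstream ATXN2 gene portions) were treated 24 h at 37 °C with compounds at up to 57 uM. SteadyGlo luminescence gave expression; GF-AFC fluorescence gave viability.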
TGFb SMAD3 inh – inhibitors of TGF-b signaling. HepG2 CAGA-GFP TGF-b/SMAD3 reporter, GFP fluorescence, 18 h; TGF-beta stimulated, 500 pg/mL final. Potency, µM (titrated, usually from 46.1 µM), without a hit: at the highest dose activity, negative = inhibition, hits mostly inhibitors. 410,000 tested, 1.2% active; further: on the % scale 0 is the no-effect control and ±100 the full control effect; nearly all actives have a fitted effect of over 65% in size
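HEPG2 CAGA-GFP cells (1000/well, DMEM with 1% FBS) were pre-incubated 2 h at 37 degrees C, given compound by pin tool, then stimulated with TGF-beta at 500 pg/mL final for 18 h before per-cell GFP fluorescence imaging.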
HepG2 viability – kills HepG2 cells in TGF-b inhibitor counter-screen | HepG2 CAGA-GFP viability, ATP luminescence, 18 h | Potency, µM (titrated, usually from 46.1 µM), for inactives: at the top dose activity change, negative = cytotoxicity, most hits filed as cytotoxic | 410,000 tested, 0.76% active
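HepG2 CAGA-GFP cells (1000/well, DMEM with 1% FBS) received compound, then TGF-beta at 500 pg/mL final, and were incubated 18 hours at 37 degrees C. Viability was read by CellTiter-Glo luminescence. Media-only wells were set as complete cell-killing and DMSO as no toxicity.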
VP16 counter – Gal4-VP16 reporter inhibition counter-screen. Drosophila S2 Gal4-VP16 UAS-luciferase, luminescence, 20 h. Potency, µM (series often up to 53.6 µM), inactives show at the highest dose activity, negative = inhibition, actives largely listed as inhibitors. 310,000 tested, 3.5% active. AID 2546;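 further: Gal4-VP16 expression switched on by copper sulfate through the metallothionein promoter; on the % scale 0 is the no-effect control and ±100 the full control effect; nearly all actives have a fitted effect of over 50% in size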
S2 tox – cell viability loss in ATXN counter-screen. S2 cells (HEK-293 line with an ATXN2-luciferase reporter) viability, CellTiter-Fluor protease fluorescence, 24 h. Potency, µM (top dose mostly 56.7 µM), most hits filed as cytotoxic. 400,000 tested, 0.49% active. AID 651635; further: nearly all actives have a fitted effect of over 40% in size
Starred values were filed as active, the others as inactive; [ ] = another dose, or the depositor's remark. In the library only some 6.1% were active in any assay of this set; here they are far more common. The call rests on the fitted dose curve; in most records, active means well fitted curve in the direction sought with a large enough effect; inconclusive means small, poorly fitted or top-dose-only effect, or another doubt; inactive means no such curve, though single readings can be large; an effect the other way counts as inactive or inconclusive. Potency means the concentration at half of the fitted maximal effect.

What do the screens show for `Oc1ccccc1CNc1cnc2ccccc2c1`?
RORg inh: inconclusive; ATXN2 expr inh: 14.8%; TGFb SMAD3 inh: inconclusive; HepG2 viability: -13.9%; VP16 counter: inconclusive; S2 tox: inactive

Results for Cc1cccc(N2CCN(C(=O)COc3cccc4c3OC(C)(C)C4)CC2)c1C ?
RORg inh: inconclusive; ATXN2 expr inh: -23.1%; TGFb SMAD3 inh: -5.8%; HepG2 viability: -17.5%; VP16 counter: 3.16µM*; S2 tox: inactive

What do the screens show for `CCCCOc1ccc(C(=O)NCCc2csc3nc(-c4ccccc4F)nn23)cc1`?
ATXN2 expr inh: 0.0%; TGFb SMAD3 inh: -6.6%; HepG2 viability: -15.6%; S2 tox: inactive

Results for Cc1cc(C)c(Nc2nn3c(=O)c4cc5c(cc4nc3s2)OCO5)c(C)c1 ?
ATXN2 expr inh: 14.9%; TGFb SMAD3 inh: -0.4%; HepG2 viability: 0.3%; S2 tox: inactive

Results for COc1ccc(-n2nc3c(N4CCC(C(=O)NCC(C)c5ccccc5)CC4)nnc(C)c3c2C)cc1 (configuration not stated) ?
RORg inh: -30.5%; ATXN2 expr inh: inconclusive; TGFb SMAD3 inh: inconclusive; HepG2 viability: -36.0%; VP16 counter: 20µM*; S2 tox: inconclusive

Results for O=C(/C=C/C(=O)N1CCc2ccccc2C1)N1CCc2ccccc2C1 ?
RORg inh: inconclusive; TGFb SMAD3 inh: -10.0%; HepG2 viability: 4.2%; VP16 counter: 20µM*; S2 tox: inactive

How did CN(C)S(=O)(=O)c1cccc(NC(=S)NC2CCCCC2)c1 do in these assays?
RORg inh: -39.7%; ATXN2 expr inh: 4.7%; TGFb SMAD3 inh: 14.1%; HepG2 viability: -7.5%; VP16 counter: 12.0%; S2 tox: inactive

Results for COCCCNC(=S)N/N=C/c1ccc(N(C)C)cc1Cl ?
RORg inh: 2.24µM*; ATXN2 expr inh: 13.5%; TGFb SMAD3 inh: 14.1%; HepG2 viability: 1.6%; VP16 counter: 12.6µM*; S2 tox: inactive

Results for O=C(CCCn1c(=S)[nH]c2cc3c(cc2c1=O)OCO3)N1CCN(c2ccc(F)cc2)CC1 ?
RORg inh: 7.94µM*; ATXN2 expr inh: -5.7%; TGFb SMAD3 inh: inconclusive; HepG2 viability: 1.5%; VP16 counter: inconclusive; S2 tox: inconclusive

How did COc1ccc(C2CC(C(F)(F)F)n3nc(C(=O)N(C)Cc4cn(C)nc4C)c(Cl)c3N2)cc1 (configuration not stated) do in these assays?
RORg inh: inconclusive; ATXN2 expr inh: 4.3%; TGFb SMAD3 inh: -2.0%; HepG2 viability: 10.4%; VP16 counter: 2.1%; S2 tox: inactive

Results for N=c1c2c(-c3ccccc3)c(-c3ccccc3)n(Cc3ccco3)c2ncn1CCCO ?
RORg inh: 3.16µM*; ATXN2 expr inh: -36.7%; TGFb SMAD3 inh: 25.1µM*; HepG2 viability: 17.8µM*; VP16 counter: 3.16µM*; S2 tox: inactive

Results for O=C(N/N=C\c1ccc[nH]1)c1cncc(Br)c1 ?
RORg inh: 2.82µM*; TGFb SMAD3 inh: -2.0%; HepG2 viability: -2.8%; VP16 counter: 5.62µM*; S2 tox: inactive

What do the screens show for `N/C(=C\c1ccccc1)c1ccncc1`?
TGFb SMAD3 inh: 8.1%; HepG2 viability: 10.6%

What do the screens show for `COc1ccc(-c2n[nH]c(=S)n2-c2cc(OC)ccc2OC)cc1`?
RORg inh: 10µM*; ATXN2 expr inh: 22.4%; TGFb SMAD3 inh: -6.9%; HepG2 viability: -8.3%; VP16 counter: -12.6%; S2 tox: inactive

What do the screens show for `N=c1ccn(Cc2ccc(F)cc2)cc1`?
RORg inh: inconclusive; TGFb SMAD3 inh: -16.7%; HepG2 viability: 20.1%; VP16 counter: inconclusive; S2 tox: inactive

Results for COc1ccccc1NC(=S)NC1CCCC1 ?
TGFb SMAD3 inh: 9.5%; HepG2 viability: -2.3%; S2 tox: inactive

What do the screens show for `S=C(NCc1ccc(Cl)cc1)NN1CCOCC1`?
RORg inh: 10µM*; ATXN2 expr inh: -19.8%; TGFb SMAD3 inh: -0.7%; HepG2 viability: -11.0%; VP16 counter: inconclusive; S2 tox: inactive

What do the screens show for `O=C(NNC(=S)Nc1ccc(Br)cc1)c1cccnc1`?
RORg inh: 10µM*; ATXN2 expr inh: 3.1%; TGFb SMAD3 inh: -2.4%; HepG2 viability: 11.9%; VP16 counter: inconclusive; S2 tox: inactive

How did Cc1cccc(C)c1NC(=O)c1nc(S(=O)(=O)Cc2ccccc2F)ncc1Cl do in these assays?
TGFb SMAD3 inh: inconclusive; HepG2 viability: -99.7%

What do the screens show for `N=c1c2c(-c3ccccc3)c(-c3ccccc3)n(Cc3ccco3)c2ncn1CCN1CCOCC1`?
RORg inh: -17.8%; ATXN2 expr inh: inconclusive; TGFb SMAD3 inh: inconclusive; HepG2 viability: -53.4%; VP16 counter: -5.7%; S2 tox: inconclusive

What do the screens show for `CCSCc1nc2ccccn2c1Br`?
RORg inh: -8.2%; TGFb SMAD3 inh: -21.0%; HepG2 viability: -1.9%; VP16 counter: 5.5%; S2 tox: inactive

How did Cc1cccc(Cn2c(O)c(N=NC(=S)Nc3ccccc3F)c3ccccc32)c1 do in these assays?
RORg inh: 3.16µM*; TGFb SMAD3 inh: -1.7%; HepG2 viability: -2.4%; VP16 counter: 5.01µM*; S2 tox: inactive

Results for CCOC(=O)C1CCCN(C(=O)c2ccc3c(c2)C(C)(C)CCC3(C)C)CC1 (configuration not stated) ?
ATXN2 expr inh: 0.0%; TGFb SMAD3 inh: 14.1µM*; HepG2 viability: -39.2%; S2 tox: inactive

What do the screens show for `Cc1ccsc1/C=N/NC(=O)c1ccc(Cn2cc(Br)cn2)o1`?
RORg inh: 12.6µM*; ATXN2 expr inh: 11.9%; TGFb SMAD3 inh: -7.6%; HepG2 viability: 3.3%; VP16 counter: inconclusive; S2 tox: inactive

Results for CCC(=O)NC1=C(Cl)C(=O)C(NC(=O)CC)=C(Cl)C1=O ?
RORg inh: 2.82µM*; TGFb SMAD3 inh: inconclusive; HepG2 viability: -142.1%; VP16 counter: 7.08µM*

How did COc1ccc2cccc(CCNC(C)=O)c2c1 do in these assays?
ATXN2 expr inh: 7.2%; S2 tox: inactive

What do the screens show for `COc1ccc(NC(=S)N2CCN(C/C=C/c3ccccc3)CC2)cc1OC`?
RORg inh: 10µM*; ATXN2 expr inh: -11.8%; TGFb SMAD3 inh: inconclusive; HepG2 viability: -3.4%; VP16 counter: 8.2%; S2 tox: inactive

What do the screens show for `CCC(=O)Nc1sc2c(c1C#N)CCC2`?
RORg inh: 1.5%; ATXN2 expr inh: -12.7%; TGFb SMAD3 inh: 15.3%; HepG2 viability: -66.2%; VP16 counter: 11.3%; S2 tox: inactive
